The values below come from PubChem BioAssay (NCI).

A short description of assay [1]: NCI Yeast Anticancer Drug Screen. Data for the rad50 strain (AID 155).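 Also: 0% = growth of vehicle-only cultures of the same strain.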 The note with it: S. cerevisiae rad50 strain growth inhibition; at 50.0 µM; active compounds read high. An outline of the steps: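 Growth of the mutant yeast was measured after compound exposure and referenced to vehicle-treated cultures.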
Assay [2] can be described thus: NCI Yeast Anticancer Drug Screen. Data for the mec2-1 strain (AID 157). The note with it: S. cerevisiae mec2-1 strain, at 50.0 µM, active compounds read high. An outline of the steps:
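Strain: mec2-1 (DNA repair/cell cycle alteration). Compound exposure, then growth measured; inhibition expressed relative to vehicle.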

Assay [3] is described as follows: NCI Yeast Anticancer Drug Screen. Data for the sgs1 mgt1 strain (AID 161).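 Also: 0% = growth of cultures given vehicle only.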 To be noted: S. cerevisiae sgs1 mgt1 strain, at 50.0 µM, active compounds read high. An outline of the steps: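 Mutant yeast exposed to compound; growth scored against vehicle-only wells.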
Assay [4] in a line: NCI Yeast Anticancer Drug Screen. Data for the cln2 rad14 strain (AID 165).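 Also: 0% = growth equal to vehicle treated cultures.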 To be noted: S. cerevisiae cln2 rad14 strain, at 50.0 µM, active compounds read high. An outline of the steps: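 Compounds are applied to the cln2 rad14 yeast strain, and growth is then compared with that of vehicle-treated cultures to give inhibition.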
A short description of assay [5]: NCI Yeast Anticancer Drug Screen. Data for the bub3 strain (AID 167). The note with it: S. cerevisiae bub3 mutant strain, at 50.0 µM, active compounds read high. An outline of the steps: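 Whole-cell yeast assay. The mutant strain was incubated with compounds, and growth inhibition was determined by comparison with vehicle-treated cells.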
Assay [6] in a line: NCI Yeast Anticancer Drug Screen. Data for the mlh1 rad18 strain (AID 175). To be noted: S. cerevisiae mlh1 rad18 strain growth inhibition; at 50.0 µM; active compounds read high. An outline of the steps: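 Read-out is yeast growth inhibition, calculated against vehicle-only controls. The compound was applied to a strain engineered with DNA damage repair alterations.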

About 79,000 compounds went through this panel and 15% of them were active in at least one assay; those are over-represented in the sample as a whole. A number with no mark means an inactive call. The source made the active and inactive calls. Rule as the data show it: active = growth inhibition above about 70%; inactive = the rest.

For the molecule `CCOC(=O)/C(=C\c1ccc[nH]1)C(=O)c1ccccc1`, the growth inhibition is 48% in assay [1]; -5.9% in assay [2]; 5% in assay [3]; 27.6% in assay [4]; 20.1% in assay [5]; 9.05% in assay [6].
As to `COc1ccc2c(c1OC)C1CCCCC1SCC2=O` (stereo unspecified), the growth inhibition in assay [1] is 14.4%; in assay [2], 6.85%; in assay [3] it was 0.7%; in assay [4], 5.75%; in assay [5], 12.5%; in assay [6], -16.4%.
For `O=c1[nH]c(-c2ccccc2)nc2[nH]ncc12`, the growth inhibition in assay [1] was -3.2%; in assay [2], -11.3%; in assay [3], 23.1%; in assay [4], 9.45%; in assay [5] it was -7.4%; in assay [6] it was 6.15%.
`O=C(O)CCC(=O)OCc1ccccc1`: the growth inhibition in assay [1] was 3.15%; in assay [2], 22.6%; in assay [3], -22.1%; in assay [4] it was -16.6%; in assay [5] it was -11.2%; in assay [6], 0.8%.
Regarding `CN(N=O)C(=O)NCCSc1ncnc2nc[nH]c12`, the growth inhibition in assay [1] was 9.75%; in assay [2] it was 13.1%; in assay [3] it was -2.25%; in assay [4] it was -108%; in assay [5], -2.5%; in assay [6] it was -17.2%.
Consider `CCCCN(Cc1ccccc1)C(=O)Nc1ccccc1`, for which the growth inhibition in assay [1] was 4.5%; in assay [2], 30.1%; in assay [3], 33.1%; in assay [4], -8.1%; in assay [5] it was 39%; in assay [6], 1.2%.
Consider `O=Cc1cc2c(cc1-c1c(C=O)ccc3c1OCO3)OCO2`, for which the growth inhibition is 58.2% in assay [1]; 27.2% in assay [2]; 46.9% in assay [3]; 18.6% in assay [4]; 30.9% in assay [5]; 26.6% in assay [6].
For `O=C(O)C(=O)Cc1c[nH]c2ccccc12`, the growth inhibition in assay [1] is 1.2%; in assay [2], -7.55%; in assay [3], 29.4%; in assay [4] it was 7.3%; in assay [5] it was -11.1%; in assay [6], -3.7%.
On to `Nc1nc2nc[n-]c2c(=O)[nH]1.[NH2-].[NH2-].[NH2-].[NH2-].[NH2-].[Ru+6]`, for which the growth inhibition in assay [1] is 20.6%; in assay [2] it was 4.55%; in assay [3] it was 4.9%; in assay [4] it was 2.5%; in assay [5], -5.8%; in assay [6] it was -4.9%.
On to `CCCCCC1(C)OCC(c2ccccc2)O1` (stereo unspecified), for which the growth inhibition is -12.8% in assay [1]; -9.45% in assay [2]; -21% in assay [3]; -47% in assay [4]; -13.3% in assay [5]; 21.1% in assay [6].
As for `c1ccc2c(c1)ncn2C1CCCCO1` (stereo unspecified), the growth inhibition in assay [1] is 4.7%; in assay [2], -9.8%; in assay [3], -16.8%; in assay [4], 0.9%; in assay [5], -7.45%; in assay [6], -38.3%.
Turning to `CC(=O)N(c1ccccc1)c1cc(Cl)cc[n+]1[O-]`, the growth inhibition is 8.5% in assay [1]; 3.5% in assay [2]; 5.45% in assay [3]; -3.7% in assay [4]; 5.3% in assay [5]; -2.05% in assay [6].
For the molecule `O=C(CCBr)Nc1ccccc1`, the growth inhibition in assay [1] is 11.1%; in assay [2], -15.2%; in assay [3] it was -7.15%; in assay [4], -38.2%; in assay [5], -7.35%; in assay [6], -26.4%.
With `CN(C)c1ccc(/C=N/NC(=O)c2ccccc2NC(=O)C2CC2)cc1`, the growth inhibition is -11.4% in assay [1]; 1.4% in assay [2]; 27% in assay [3]; -18.8% in assay [4]; 24.8% in assay [5]; 26.6% in assay [6].
`O=C1c2ccccc2C(O)(C#Cc2ccccc2)c2c1c(-c1ccccc1)c1ccccc1c2-c1ccccc1` (stereo unspecified): the growth inhibition in assay [1] was 14.7%; in assay [2] it was 6.15%; in assay [3], 15.7%; in assay [4], 9.75%; in assay [5], -8.3%; in assay [6], 10.4%.
For the molecule `c1ccc(C(Sc2c[nH]c3ccccc23)(c2ccccc2)c2ccccc2)cc1` (tested in a mixture with another compound), the growth inhibition is -20.4% in assay [1]; -11.7% in assay [2]; 9.8% in assay [3]; 1.9% in assay [4]; -38.5% in assay [5]; -25.1% in assay [6].
Take `Cc1ccc(N=Cc2cc(Cl)cc(Cl)c2OC(=O)c2ccccc2)cc1C`: the growth inhibition in assay [1] is 81.8% (active); in assay [2], 91.7% (active); in assay [3], 91% (active); in assay [4], 90.2% (active); in assay [5], 96.5% (active); in assay [6], 93.3% (active).
On to `O=C(O)c1cc(=O)c2cc3c(cc2o1)OCc1ccccc1-3`, for which the growth inhibition was 13.8% in assay [1]; -6.15% in assay [2]; 2.1% in assay [3]; 19.4% in assay [4]; -6.5% in assay [5]; 3.55% in assay [6].
As for `CCCCOC(=O)CCc1nc2c([nH]1)c(=O)n(C)c(=O)n2C`, the growth inhibition in assay [1] is 15.8%; in assay [2], 8.9%; in assay [3], 9.5%; in assay [4], 42.4%; in assay [5], 9.65%; in assay [6], -0.45%.
Regarding `O=c1[nH]n2c(=O)cc[nH]c2c1-c1nnns1`, the growth inhibition is -15.8% in assay [1]; -2.95% in assay [2]; -36.1% in assay [3]; 9.65% in assay [4]; -21.1% in assay [5]; -25.2% in assay [6].
For `CCC(=O)c1ccc2ccccc2c1`, the growth inhibition in assay [1] is 5.1%; in assay [2] it was 3.75%; in assay [3] it was -0.65%; in assay [4], -10.1%; in assay [5], -2.1%; in assay [6], -0.55%.
